Active and inactive are the calls of the source. Unless noted, the rule behind the calls is not given here.

Test [1] has as its system XIP peptide (Xip251-270) binding. Put plainly: XIP fragment 251-270 binding compounds – biochemical, small-molecule microarray, fluorescence 635/667 nm, 0.1 µg/mL protein, primary screen (AID 1182). The conditions noted are these: fluorescent protein binding, 635 nm, higher = more signal, called active from +8 up or from −8 down.
For another test, the system named is XIP peptide (Xip251-270). Put plainly: compounds binding XIP fragment 251-270 – biochemical, small-molecule microarray, fluorescence 635/667 nm, 0.5 µg/mL protein, primary screen (AID 1183). The conditions noted are these: fluorescence 635 nm, higher = more signal.
Test [2] in a line: blood-stage malaria parasite viability loss – strain 3D7, DAPI fluorescence, 100 nL, primary screen (AID 1184).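 Note: parasites grown inside human red blood cells in medium with human serum.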 The settings on record: P. falciparum 3D7 growth, 3 d, higher = more signal.
Test [3] addresses Homeobox protein Hox-A13 (Mus musculus) (UniProt Q62424). The test is described as follows: disruptors of Hoxa13 oligonucleotide interaction – biochemical, fluorescence polarization, labeled oligonucleotide, primary screen (AID 1185). The conditions noted are these: Hoxa13:DNA binding, 15 min, higher = more signal, called active from +8 up or from −8 down.
Test [4] in a line: blockers of DNA damage checkpoint Chk1 activation – imaging, HeLa, hydroxyurea, phospho-Chk1 antibody, percent positive cells, primary screen (AID 1186). The conditions noted are these: hydroxyurea-induced phospho-Chk1 immunofluorescence imaging, higher = more signal.
A short description of test [5]: blockers of DNA damage checkpoint Chk1 activation – imaging, HeLa, hydroxyurea, phospho-Chk1 nuclear intensity, primary screen (AID 1187). The conditions noted are these: hydroxyurea-induced phospho-Chk1 immunofluorescence imaging, higher = more signal.

Sequence of Homeobox protein Hox-A13 (Mus musculus) (Q62424 whole entry, looked up): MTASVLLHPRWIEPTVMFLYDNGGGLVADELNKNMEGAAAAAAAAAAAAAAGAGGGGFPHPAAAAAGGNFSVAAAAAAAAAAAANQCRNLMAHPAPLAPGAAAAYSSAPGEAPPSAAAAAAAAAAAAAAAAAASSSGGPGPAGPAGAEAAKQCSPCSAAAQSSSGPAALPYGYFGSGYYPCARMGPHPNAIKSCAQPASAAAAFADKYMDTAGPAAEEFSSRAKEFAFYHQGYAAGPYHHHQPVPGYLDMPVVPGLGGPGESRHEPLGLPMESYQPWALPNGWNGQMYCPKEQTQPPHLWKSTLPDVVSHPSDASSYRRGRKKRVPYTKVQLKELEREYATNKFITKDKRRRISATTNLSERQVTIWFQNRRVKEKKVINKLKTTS

Consider `CO[C@H]1O[C@H](CO)[C@@H](OC(=O)CCc2ccccc2)[C@@H]2OC(=O)[C@@H](Cc3ccc4ccccc4c3)C/C=C/C[C@H](Cc3ccc4ccccc4c3)C(=O)O[C@@H]12`, for which the composite z-score in test [1] was 0.204 (inactive); with XIP peptide (Xip251-270) it was 0.448. Moreover, the z-score was -2.13 in test [2], -4.15 (inactive) in test [3], -0.267 (inactive) in test [4] and -0.343 (inactive) in test [5].
Take `C=C[C@H](OC)[C@@H](O)c1ccc(OC)c(O)c1`: the composite z-score in test [1] was -1.51 (inactive); with XIP peptide (Xip251-270), 1.1. In addition, the z-score in test [2] is -0.874; in test [3], -1.36 (inactive); in test [4] it was 0.171 (inactive); in test [5], 0.705 (inactive).
In the case of `C=CCNC(=O)[C@H]1[C@@H]2C(=O)O[C@@H](c3ccccc3)[C@@H](c3ccccc3)N2[C@@H](c2ccc(OCCO)cc2)[C@]12C(=O)N(C(=O)OCCOC)c1ccc(C#CCC(C(=O)OC)C(=O)OC)cc12`, the results for the composite z-score (in test [1]; with XIP peptide (Xip251-270)) were 0.275 (inactive) and 0.734, respectively. The z-score was -1.82 in test [2], -0.253 (inactive) in test [3], 0.338 (inactive) in test [4] and 0.475 (inactive) in test [5].
`C=CC[C@H](OC(=O)Nc1ccc(SC)cc1)c1ccc(O)c(F)c1`: the values for the composite z-score (in test [1]; in the test with XIP peptide (Xip251-270)) were 1.07 (inactive) and -0.193, respectively. The z-score in test [2] was -0.249; in test [3], -0.845 (inactive); in test [4], 0.355 (inactive); in test [5] it was 0.417 (inactive).
On to `COC(=O)[C@@]1(Cc2ccc(F)cc2)[C@H]2c3cc(C(=O)N4CCCC4)n(Cc4ccc(OC(F)(F)F)cc4)c3C[C@H]2CN1C(=O)c1ccccc1`, for which the values for the composite z-score (in test [1]; in the test with XIP peptide (Xip251-270)) were 0.124 (inactive) and 0.267, respectively. The z-score in test [2] was 0.096; in test [3], -3.8 (inactive); in test [4] it was 1.06 (inactive); in test [5], 0.639 (inactive).
Turning to `COc1ccc([Si](C)(C)[C@@H]2[C@@H](CC(=O)N(CCO)Cc3ccccc3)O[C@]3(C(=O)N(Cc4cccc(I)c4)c4ccccc43)[C@H]2C)cc1`, the composite z-score in test [1] is 0.479 (inactive); with XIP peptide (Xip251-270), 0.252. Also, the z-score is -2.86 in test [2], -1.79 (inactive) in test [3], 0.55 (inactive) in test [4] and 0.828 (inactive) in test [5].
Turning to `C=C(CCCC)C(=O)CC[C@H](OC(=O)c1ccccc1-c1ccccc1C(=O)O)c1cccc(OCCO)c1`, the composite z-score in test [1] was -0.459 (inactive); in the test on XIP peptide (Xip251-270), 0.614. The z-score was -2.65 in test [2], -6.4 (inactive) in test [3], 1.01 (inactive) in test [4] and 0.182 (inactive) in test [5].
Take `C=CCOC(=O)[C@@H]1[C@H]2C(=O)O[C@H](c3ccccc3)[C@H](c3ccccc3)N2[C@H](c2ccc(OCCOC(=O)[C@@H]3C[C@@H]4C(=O)N[C@@H](CC(C)C)C(=O)N4[C@@H]3c3ccc(O)cc3)cc2)[C@@]12C(=O)Nc1ccc(I)cc12`: the figures for the composite z-score (in test [1]; in the test on XIP peptide (Xip251-270)) were 0.78 (inactive) and 0.761, respectively. In addition, the z-score in test [2] is -1.51; in test [3], 0.374 (inactive); in test [4], -0.926 (inactive); in test [5], -0.838 (inactive).
As to `Cc1ccc(S[C@]2(C(=O)NC(C)C)CC(=O)N(Cc3ccccc3)[C@@H]2c2ccc(CO)cc2I)cc1`, the composite z-score is 1.69 (inactive) in test [1] and -0.304 with XIP peptide (Xip251-270). In addition, the z-score in test [2] was -0.158; in test [3] it was -3.33 (inactive); in test [4], -0.641 (inactive); in test [5], -0.268 (inactive).
Consider `C=CCOC(=O)[C@H]1[C@@H]2C(=O)O[C@@H](c3ccccc3)[C@@H](c3ccccc3)N2[C@@H](c2ccc(OCCOC(=O)[C@@H]3C[C@@H]4C(=O)N[C@@H](Cc5ccccc5)C(=O)N4[C@@H]3c3ccc(O)cc3)cc2)[C@]12C(=O)Nc1ccc(I)cc12`, for which the composite z-score was 1.12 (inactive) in test [1] and 0.751 with XIP peptide (Xip251-270). In addition, the z-score in test [2] was -1.39; in test [3] it was 0.703 (inactive); in test [4], -0.272 (inactive); in test [5], -0.152 (inactive).
For the molecule `CCCCN1CC=CC23O[C@@H]4/C=C\CCCOC(=O)C4[C@H]2C(=O)N(CCCCCCO)[C@@H]3C1=O` (some centres not stated), the composite z-score in test [1] is 0.723 (inactive); in the test with XIP peptide (Xip251-270), 0.803. Moreover, the z-score in test [2] is -0.165; in test [3], -4.71 (inactive); in test [4], -0.624 (inactive); in test [5] it was -0.137 (inactive).
`COCCCNC(=O)[C@@]1(CCC(=O)OC(C)(C)C)N=C(c2ccc(OCCCO)cc2)O[C@H]1c1ccccc1`: the composite z-score in test [1] is 0.809 (inactive); with XIP peptide (Xip251-270), 0.754. Also, the z-score is -0.0488 in test [2], -4.75 (inactive) in test [3], 0.185 (inactive) in test [4] and 0.633 (inactive) in test [5].
`O=C(O)C1=CC[C@H]2C(=O)N(c3ccccc3)C(=O)[C@@H]12`: the composite z-score is 0.688 (inactive) in test [1] and 0.783 with XIP peptide (Xip251-270). For the same molecule, the z-score was 0.0472 in test [2], -3.04 (inactive) in test [3], -0.416 (inactive) in test [4] and -0.647 (inactive) in test [5].
Consider `O=C(CS)NCCCCCCNC(=O)[C@H]1C[C@H]2C(=O)NCC(=O)N2[C@H]1c1cccc(OCCO)c1`, for which the composite z-score in test [1] is 0.419 (inactive); with XIP peptide (Xip251-270), 0.702. In addition, the z-score in test [2] is -1.34; in test [3] it was -2.25 (inactive); in test [4], -0.321 (inactive); in test [5] it was -0.529 (inactive).
With `CCCCCCCCCCC(O)C1C=CC2C(=O)N(C)C(=O)C2N1Nc1ccccc1` (configuration not stated), the composite z-score in test [1] was 1.04 (inactive); with XIP peptide (Xip251-270), -1.39. For the same molecule, the z-score in test [2] was -0.0339; in test [3], -2.87 (inactive); in test [4], 0.999 (inactive); in test [5], 0.135 (inactive).
`C=CCNC(=O)[C@H]1[C@@H]2C(=O)O[C@@H](c3ccccc3)[C@@H](c3ccccc3)N2[C@@H](c2ccc(O)cc2)[C@]12C(=O)Nc1ccccc12`: the composite z-score in test [1] is -0.067 (inactive); with XIP peptide (Xip251-270) it was 0.821. Moreover, the z-score in test [2] is 0.478; in test [3] it was -3.97 (inactive); in test [4] it was 0.0866 (inactive); in test [5], 0.432 (inactive).
Regarding `O=C(NC1CC1)[C@@H]1c2ccccc2C(=O)N(C2CCCCC2)[C@H]1c1ccc(CO)cc1`, the composite z-score was 0.969 (inactive) in test [1] and 0.647 with XIP peptide (Xip251-270). Besides, the z-score in test [2] was -1.1; in test [3], -3.16 (inactive); in test [4], -0.312 (inactive); in test [5], -0.617 (inactive).

These data come from PubChem BioAssay.
